Pf growth 96h: inhibits malaria parasite growth, 96 h; P. falciparum luciferase reporter growth, 96 h; Potency, µM (top dose mostly 28.7 µM), hits mostly inhibitors; 6.9% of 320,000 active
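Delayed-death screen, second-generation endpoint: infected erythrocytes, 2% hematocrit, 0.05% parasitemia final; 96 hours at 37 C, 5% CO2; luciferase detection reagent; luminescence decrease equals reduced growth.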
Pf growth 48h: inhibits P. falciparum growth in the first generation, 48 h; P. falciparum luciferase growth in erythrocytes, 48 h; Potency, µM (series often up to 28.7 µM), hits mostly inhibitors; 5.9% of 310,000 active; AID 504832
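Luciferase-expressing parasites in RBCs, 2% Hct / 0.1% parasitemia final; RPMI 1640 + 0.5% Albumax; 37 C, 5% CO2, one generation; luminescence read-out, lower signal = inhibition.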
SARS PLpro yeast: blocks SARS-CoV papain-like protease in a yeast assay. 0.19% of 330,000 active. Potency, µM (doses to about 32.9 µM), actives largely listed as activators. S. cerevisiae expressing SARS-CoV PLpro, growth rescue. AID 485353; calls by dose curve; note: nearly all actives have a fitted effect of over 55% in size
Shiga toxin inh: inhibitors of Shiga toxin in Vero cells. Vero cells, Shiga toxin protein synthesis inhibition reporter. inhibition, % at 38.7 µM. 9.2% of 290,000 active; in the data active = inhibition mostly above about 28%, no sharp cut-off; inactive = mostly below about 43%
NS1 function inh: blocks influenza NS1 protein function; Potency, µM (doses to about 46.1 µM); 0.4% of 270,000 active; calls by dose curve; note: actives are rising curves; nearly all actives have a fitted effect of over 50% in size
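In this qHTS, NS1 from influenza A is expressed in budding yeast, where it slows growth. Cells are switched from glucose to 2% galactose medium (pH 6.0, -URA), treated with compound, and growth recovery is read at OD600.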
Cycloheximide cs: affects cycloheximide protein synthesis inhibition readout, counter-screen. cell reporter, cycloheximide protein synthesis inhibition counterscreen. 12% of 300,000 active. max response, %. AID 2314; in the data active = max response mostly above about 13%, no sharp cut-off; inactive = mostly below about 14%; note: read at 38.3 µM for the half of the compounds with a filed dose
Each line names hits and unclear results; the compound was inactive in the other large screens. Most compounds without a hit are left out; they make up all but 21% or so of the library. Unless noted, calls come from the whole dose curve; as a rule, active = well fitted inhibition curve with a large enough effect; inconclusive = small, poorly fitted or top-dose-only effect, or another doubt; inactive = no such curve, though single readings can be large or run the other way.

Cc1cc(C)cc(N(CC(=O)Nc2ccc(-c3nc4ccc(C)cc4s3)cc2)S(C)(=O)=O)c1	Pf growth 96h 4.1µM, Shiga toxin inh 77, Cycloheximide cs 36
Cc1ccc(S(=O)(=O)NCc2ccc(C(=O)N3CCc4ccccc4C3)cc2)cc1	Pf growth 96h 6.6µM, Pf growth 48h inconclusive
CCc1ccc(-c2cc(C)no2)cc1S(=O)(=O)N1CCOc2ccccc21	Pf growth 96h inconclusive, Pf growth 48h 8.3µM
CCn1c(SCC(=O)N2CCOCC2)nc2c([nH]c3ccccc32)c1=O	Pf growth 96h 13µM, Pf growth 48h inconclusive
COc1ccc(NC(=O)CSc2nnc(C3CCCCC3)o2)c(OC)c1	none
CN(C(=O)COC(=O)C1COc2ccccc2O1)c1c(N)n(Cc2ccccc2)c(=O)[nH]c1=O (stereo not given)	Pf growth 48h inconclusive (no result: Shiga toxin inh, NS1 function inh, Cycloheximide cs)
COc1ccc(N(CC(=O)Nc2ccc3c(c2)OCCO3)S(C)(=O)=O)c(OC)c1	Shiga toxin inh 76, Cycloheximide cs 34
COc1cccc(CN2CCNC(=O)C2CC(=O)NCC2CCOCC2)c1 (stereo not given)	Pf growth 96h inconclusive
COc1ccc2c(c1)C(=O)C(=O)N2CCS(=O)(=O)c1ccccc1	Pf growth 96h inconclusive
CCN(CC)c1ccc(NC(=O)C2CCCN(S(=O)(=O)c3cccnc3)C2)c(C)c1 (stereo not given)	Pf growth 96h 9.3µM (no result: Pf growth 48h)
COCC(C)n1c(SCC(=O)c2cc(C)n(C)c2C)nc2ccccc2c1=O (stereo not given)	Pf growth 96h inconclusive, Pf growth 48h 13µM (no result: NS1 function inh)
COc1ccc(C2=NN(CN3C(=O)C(=O)c4ccccc43)C(c3ccc(OC)cc3)C2)cc1 (stereo not given)	Pf growth 96h inconclusive, Pf growth 48h inconclusive, Shiga toxin inh 131, Cycloheximide cs 76
CCNC(=O)OCc1cn(-c2ccc(Cl)cc2)nn1	Pf growth 48h inconclusive (no result: NS1 function inh)
Cc1cc(C)n2cc(CSc3nnnn3-c3ccccc3)nc2n1	Pf growth 96h 8.28µM, NS1 function inh inconclusive
CC(C)NC(=O)NC(=O)COC(=O)c1cc(S(=O)(=O)N2CCCCC2)ccc1N1CCOCC1	Pf growth 96h inconclusive, Pf growth 48h 8.3µM, Shiga toxin inh 44, Cycloheximide cs 12
Cc1ccc(S(=O)(=O)Nc2cc3c(cc2C#N)OCO3)cc1C(N)=O	none
Cc1cc(/C=C2\SC(=S)N(Cc3ccco3)C2=O)c(C)n1-c1ccccc1	Pf growth 96h inconclusive, Pf growth 48h inconclusive, Shiga toxin inh 80.3, NS1 function inh inconclusive, Cycloheximide cs 73.2
CCc1ccc(NC(=O)c2ccc(F)c(S(=O)(=O)N(CC)c3ccccc3)c2)cc1	Pf growth 96h inconclusive, Pf growth 48h 9.3µM, Cycloheximide cs 14
CCCC(c1nnnn1CC1CCCO1)N1CCN(c2cc(Cl)ccc2C)CC1 (stereo not given)	Pf growth 48h 13µM
Cc1cc(OC(=O)c2cc([N+](=O)[O-])ccc2Cl)c([N+](=O)[O-])c(=O)[nH]1	none
Cc1noc(C)c1CCC(=O)N1CCCC(CCC(=O)NCc2ccccc2F)C1 (stereo not given)	none
N/C(=N\OC(=O)C1CC1)c1ccc([N+](=O)[O-])s1	Pf growth 96h 6.6µM, Pf growth 48h inconclusive
CN(C)c1cccc(C(=O)OC(C(=O)Nc2ccc([N+](=O)[O-])cc2Br)c2ccccc2)c1 (stereo not given)	Pf growth 96h inconclusive, Pf growth 48h inconclusive
CCOc1ccc(CN(C(=O)c2cccs2)C2CCS(=O)(=O)C2)cc1 (stereo not given)	none
CCOC(=O)C1=C(OCc2ccc(Cl)cc2)C2C=C(C)C=CC2N=C1 (stereo not given)	Pf growth 96h 12µM (no result: Pf growth 48h)
O=C(N/N=C/c1cccnc1)C1CC1(c1ccccc1)c1ccccc1 (stereo not given)	Pf growth 48h inconclusive (no result: NS1 function inh)
Cc1ccc(S(=O)(=O)Nc2cc(C(=O)Nc3cc(C)cc(C)c3)ccc2Cl)cc1	none (no result: SARS PLpro yeast)
Cc1ccc[n+](C(C)C(=O)Nc2ccc([N+](=O)[O-])cc2C)c1 (stereo not given)	none (no result: NS1 function inh)
CC(C)(C)c1[nH]nc2c1C(c1cccnc1)C(C#N)=C(N)O2 (stereo not given)	Pf growth 96h inconclusive
COC(=O)N1C(=O)[C@](c2ccc(OC)cc2)(C(C)C)N1C(=O)OC	Cycloheximide cs 10
Cc1nn(C)cc1CNC(=O)/C=C/c1cnn(C)c1	none
CC(C)CC(=O)Nc1ccc(C(=O)CN2CCC(C)CC2)cc1	none (no result: NS1 function inh)
Cc1ccc(C)c(N/N=C2\CCCNC2=O)c1	none
CCOc1ccccc1NC(=S)N(CCC(C)C)C1CCN(C(C)=O)CC1	Pf growth 96h inconclusive, Pf growth 48h inconclusive (no result: NS1 function inh)
Cc1ccc(NC(=O)C=NOCC(=O)Nc2cc(C)cc(C)c2)cc1	none (no result: Pf growth 96h, Pf growth 48h, Shiga toxin inh, NS1 function inh, Cycloheximide cs)
COc1ccc(C(=O)Nc2cc(C)c(NC(=O)c3ccccn3)cn2)cc1	Shiga toxin inh 47.6, Cycloheximide cs 40.2
CCOc1ccccc1NC(=O)CN(c1ccc(OC)cc1OC)S(=O)(=O)c1ccccc1[N+](=O)[O-]	Pf growth 48h inconclusive
O=C(NC1CCCCC1)C(c1cccs1)N(Cc1cccs1)C(=O)c1ccco1 (stereo not given)	Pf growth 48h 14.7µM (no result: Pf growth 96h)
N#CC(c1ccc(Cl)cc1)c1ccc2c(C(F)(F)F)cc(C(F)(F)F)nc2n1 (stereo not given)	Pf growth 96h 2.6µM (no result: Pf growth 48h)
COc1ccccc1N1CCN(c2ccc(-c3ccccc3)nn2)CC1	Shiga toxin inh 139, Cycloheximide cs 42
O=C(NN1C(=O)c2ccccc2NC1c1ccoc1)c1ccccc1 (stereo not given)	none (no result: NS1 function inh)
NS(=O)(=O)c1cc(Br)c(N=Nc2ccc(O)c3ncccc23)c(Br)c1	none (no result: Pf growth 96h, Pf growth 48h, SARS PLpro yeast, Shiga toxin inh, Cycloheximide cs)
CCOC(=O)c1c(CN(CC)CC)n(-c2ccccc2)c2ccc(O)cc12	Pf growth 96h inconclusive, Pf growth 48h 8.28µM
COc1ccc(C(=O)NC(C)CCCC(C)(C)O)cc1OC1CCN(C(C)=O)CC1 (stereo not given)	Pf growth 96h 7.4µM
c1ccc2cc(OCCCn3ccnc3)ccc2c1	Pf growth 96h inconclusive, Pf growth 48h inconclusive, Cycloheximide cs 17
COc1ccc(NC(=O)C2CC(=O)N=C(N)S2)cc1 (stereo not given)	none
CCOc1ccc(NS(=O)(=O)c2c(C)nc3sc(CC)nn3c2=O)cc1	none
Cc1c(-c2ccccc2)oc2c(C(=O)OCC(=O)Nc3ccc(C(N)=O)cc3)cccc2c1=O	none
CN1CCN(CCNC(=O)Nc2ccc(Cl)cc2)CC1	Pf growth 96h inconclusive
CCOC(=O)N1CCN(CC(O)COc2cc(C)cc(C)c2)CC1 (stereo not given)	none
CC(=O)c1cccc(OCc2cc(C(=O)N(C)CCc3cnn(C)c3)no2)c1	Pf growth 96h inconclusive
COc1ccc(-c2nc3ccccc3n2OCC(=O)O)cc1	Cycloheximide cs 21
CCn1c(SCc2cccc(C)c2)nnc1-c1ccccc1	Pf growth 96h inconclusive, Pf growth 48h inconclusive
CN(CC(=O)Nc1cccc(F)c1)C(=O)c1ccncc1	none

Screening results as filed in PubChem BioAssay.
